This is one part of a sample in which the strongest signals are shown more often than they occur.
B1: Surfactant Protein D (rat); Neck + Carbohydrate Recognition Domain (NCRD) (Rattus norvegicus) (protein)
chain: MLLFLLSALVLLTQPLGYLEAEMKTYSHRTMPSACTLVMCSSVESGLPGRDGRDGREGPRGEKGDPGLPGAAGQAGMPGQAGPVGPKGDNGSVGEPGPKGDTGPSGPPGPPGVPGPAGREGALGKQGNIGPQGKPGPKGEAGPKGEVGAPGMQGSAGARGAGPKGERGVPGERGVPGNTGAAGSAGAMGPQGSPGARGPPGLKGDKGIPGDKGAKGESGLPDVASLRQQVEALQGQVQHLQAAFSQYKKVELFPNGQSVGEKIFKTAGFVKPFTEAQLLCTQAGGQLASPRSAAENAALQQLVVAKNEAAFLSMTDSKTEGKFTYPTGESLVYSNWAPGEPNDDGGSEDCVEIFTNGKWNDRACGEKRLVVCEF
B2: Tulipa lectin C-1 (Tulipa hybrid) (protein)
chain: MGMALVVALAVALASTVAGQQNVLLSGNTLANEESLSYGSVKFIMQNDCNLVLYGGGFQSNTASNGKKCTLTLNNNGHLIINDGLTGRVVWRNSNAQNPVGRYAAVLRPAPGTADVAIYGPAIWSTNDEFSYQESGVVPHKLGRETPNLPRMQNLLFSGQTLYGTDGMLSSNDGSTTFELSKCQLSLSLGNEVKWKVAPTVENGKENYCHVRLDHRGHLSLLNDDNVVLFRSIPTNGVEPPIGDYVLIVEKGAGYIYGPPIWNTYDNRRYKVASA

How the values were obtained:
Experiment in all cases: glycan array binding signal (z-score within array); higher = stronger binding
Conditions in all cases: glycan notation: IUPAC condensed, linker removed
[1] = molecular target: Fuc(a1-2)Gal(b1-4)GlcNAc(b1-3)Gal(b1-4)GlcNAc
Summary of the method: (§1)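 Arrays were curated from the Consortium for Functional Glycomics database, 3228 in total, and kept only where the protein sequence was available. Binding is expressed as a within-array Z-score. This score was averaged across arrays of the same protein sequence at different concentrations or buffers and across linkers, and negative values can be read as non-binding.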

[2] = molecular target: Fuc(a1-3)[Gal(b1-4)]GlcNAc6S
Summary of the method: as §1

Gal(a1-4)Gal(b1-4)Glc = molecular target: Gal(a1-4)Gal(b1-4)Glc
Summary of the method: as §1

Gal(a1-4)GlcNAc = molecular target: Gal(a1-4)GlcNAc
Summary of the method: as §1

[3] = molecular target: Gal(b1-3)GlcNAc(b1-3)Gal(b1-4)Glc
Summary of the method: as §1

[4] = molecular target: Gal(b1-4)GalNAc(b1-3)[Fuc(a1-2)]Gal(b1-4)GlcNAc
Summary of the method: as §1

[5] = molecular target: GlcNAc(b1-4)GlcNAc(b1-4)GlcNAc(b1-4)GlcNAc(b1-4)GlcNAc(b1-4)GlcNAc
Summary of the method: as §1

[6] = molecular target: Man(a1-2)Man(a1-2)Man(a1-6)[Man(a1-3)]Man
Summary of the method: as §1

[7] = molecular target: Man(a1-2)Man(a1-3)[Man(a1-2)Man(a1-6)]Man
Summary of the method: as §1

[8] = molecular target: Man(a1-2)Man(a1-3)[Man(a1-2)Man(a1-6)]Man(a1-6)[Man(a1-2)Man(a1-2)Man(a1-3)]Man
Summary of the method: as §1

[9] = molecular target: Man(a1-2)Man(a1-6)[Man(a1-3)]Man(a1-6)[Man(a1-2)Man(a1-2)Man(a1-3)]Man
Summary of the method: as §1

[10] = molecular target: Man(a1-2)Man(a1-6)[Man(a1-3)]Man(a1-6)[Man(a1-2)Man(a1-2)Man(a1-3)]Man(b1-4)GlcNAc(b1-4)GlcNAc
Summary of the method: as §1

Man(a1-6)Man = molecular target: Man(a1-6)Man
Summary of the method: as §1

[11] = molecular target: Neu5Ac(a2-3)Gal(b1-3)GalNAc(b1-3)Gal(a1-4)Gal(b1-4)Glc
Summary of the method: as §1

[12] = molecular target: Neu5Ac(a2-3)Gal(b1-3)GalNAc(b1-3)Gal(b1-4)GlcNAc
Summary of the method: as §1

[13] = molecular target: Neu5Ac(a2-3)Gal(b1-4)GlcNAc(b1-2)Man(a1-3)[Neu5Ac(a2-6)Gal(b1-4)GlcNAc(b1-2)Man(a1-6)]Man(b1-4)GlcNAc(b1-4)GlcNAc
Summary of the method: as §1

[14] = molecular target: Neu5Ac(a2-3)Gal(b1-4)[Fuc(a1-3)]GlcNAc
Summary of the method: as §1

[15] = molecular target: Neu5Ac(a2-6)Gal(b1-4)GlcNAc(b1-2)Man(a1-3)[Neu5Ac(a2-6)Gal(b1-4)GlcNAc(b1-2)Man(a1-6)]Man(b1-4)GlcNAc(b1-4)GlcNAc
Summary of the method: as §1

[16] = molecular target: Neu5Ac(a2-6)Gal(b1-4)GlcNAc(b1-3)Gal(b1-4)GlcNAc
Summary of the method: as §1

[17] = molecular target: Neu5Ac(a2-8)Neu5Ac(a2-8)Neu5Ac(a2-3)Gal(b1-4)Glc
Summary of the method: as §1

[18] = molecular target: Gal(b1-3)GalNAc(b1-3)Gal(b1-4)Glc
Summary of the method: as §1

[19] = molecular target: Gal(b1-4)GlcNAc(b1-2)Man(a1-3)[Gal(b1-4)GlcNAc(b1-2)Man(a1-6)]Man(b1-4)GlcNAc(b1-4)GlcNAc
Summary of the method: as §1

[20] = molecular target: GlcNAc(b1-2)Man(a1-3)[GlcNAc(b1-2)Man(a1-6)]Man(b1-4)GlcNAc(b1-4)GlcNAc
Summary of the method: as §1

[21] = molecular target: GlcNAc(b1-3)Gal(b1-4)GlcNAc
Summary of the method: as §1

[22] = molecular target: Man(a1-2)Man(a1-3)[Man(a1-3)[Man(a1-6)]Man(a1-6)]Man(b1-4)GlcNAc(b1-4)GlcNAc
Summary of the method: as §1

[23] = molecular target: Man(a1-3)[Man(a1-6)]Man(b1-4)GlcNAc(b1-4)GlcNAc
Summary of the method: as §1

[24] = molecular target: Neu5Ac(a2-6)Gal(b1-4)GlcNAc(b1-3)Gal(b1-4)[Fuc(a1-3)]GlcNAc(b1-3)Gal(b1-4)[Fuc(a1-3)]GlcNAc
Summary of the method: as §1

[25] = molecular target: Neu5Ac(a2-6)GalNAc(b1-4)GlcNAc
Summary of the method: as §1

Row | Binder | glycan array binding signal (z-score) [1] | glycan array binding signal (z-score) [2] | glycan array binding signal (z-score) (Gal(a1-4)Gal(b1-4)Glc) | glycan array binding signal (z-score) (Gal(a1-4)GlcNAc) | glycan array binding signal (z-score) [3] | glycan array binding signal (z-score) [4] | glycan array binding signal (z-score) [5] | glycan array binding signal (z-score) [6] | glycan array binding signal (z-score) [7] | glycan array binding signal (z-score) [8] | glycan array binding signal (z-score) [9] | glycan array binding signal (z-score) [10] | glycan array binding signal (z-score) (Man(a1-6)Man) | glycan array binding signal (z-score) [11] | glycan array binding signal (z-score) [12] | glycan array binding signal (z-score) [13] | glycan array binding signal (z-score) [14] | glycan array binding signal (z-score) [15] | glycan array binding signal (z-score) [16] | glycan array binding signal (z-score) [17] | glycan array binding signal (z-score) [18] | glycan array binding signal (z-score) [19] | glycan array binding signal (z-score) [20] | glycan array binding signal (z-score) [21] | glycan array binding signal (z-score) [22] | glycan array binding signal (z-score) [23] | glycan array binding signal (z-score) [24] | glycan array binding signal (z-score) [25]
1 | B1 | -0.183 | 0.145 | -0.276 | -0.242 | -0.194 | -0.02 | -0.108 | 4.11 | 3 | 13.2 | 4.18 | 8.4 | -0.223 | -0.176 | -0.198 | -0.117 | 0.004 | 0.111 | -0.105 | -0.048 | – | – | – | – | – | – | – | –
2 | B2 | -0.2 | – | – | – | – | – | – | – | – | – | – | – | – | – | – | – | – | 5.26 | – | – | -0.226 | 5.37 | 4.39 | -0.23 | -0.179 | 4.98 | -0.093 | -0.003

From the supplement of paper PMC8728848
